Most compounds without a hit are left out; they make up all but 21% or so of the library.
FBPA Giardia inh – inhibitors of Giardia lamblia fructose-1,6-bisphosphate aldolase; A8B2U2; purified Giardia FBPA; Potency, µM (titrated, usually from 59.6 µM), without a hit: top-dose activity, negative = inhibition, hits mostly inhibitors; hit rate 0.71% among 290,000; AID 2451; further: potency means the concentration at half of the fitted maximal effect; on the % scale 0 is the no-effect control and ±100 the full control effect; nearly all actives have a fitted effect of over 55% in size
Target sequence (A8B2U2 whole entry, looked up): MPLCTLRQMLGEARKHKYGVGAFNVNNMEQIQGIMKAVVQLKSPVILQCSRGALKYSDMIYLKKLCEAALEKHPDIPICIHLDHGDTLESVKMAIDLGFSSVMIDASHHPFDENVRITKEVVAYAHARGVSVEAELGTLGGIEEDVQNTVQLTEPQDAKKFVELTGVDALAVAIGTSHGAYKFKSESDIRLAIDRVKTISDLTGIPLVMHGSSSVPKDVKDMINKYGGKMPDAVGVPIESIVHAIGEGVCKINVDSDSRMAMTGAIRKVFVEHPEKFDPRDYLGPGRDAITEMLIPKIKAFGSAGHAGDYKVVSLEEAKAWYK
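40 nM FBPA preincubated 10 min at RT with compound (up to 57.5 uM final), then substrate plus GAPDH/TPI/NAD/arsenate coupling and diaphorase/resazurin added. Fluorescence read after 20 min at RT, 525/598 nm.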
Pf growth 48h – P. falciparum growth inhibition at 48 hours (one generation); Potency, µM (top dose mostly 28.7 µM), without a hit: at the highest dose activity change, negative = inhibition, actives largely listed as inhibitors; P. falciparum luciferase growth in erythrocytes, 48 h; hit rate 5.9% among 310,000; further: potency means the concentration at half of the fitted maximal effect; on the % scale 0 is the no-effect control and ±100 the full control effect
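Compounds are pin-transferred into medium, infected erythrocytes (2% hematocrit, 0.1% parasitemia final) are added, and plates sit one parasite generation at 37 C in 5% CO2. Detection reagent is then added and luminescence measured.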
Pf growth 96h – P. falciparum growth inhibition at 96 hour, primary screen for plastid delayed-death inhibitors; P. falciparum luciferase reporter growth, 96 h; Potency, µM (titrated, usually from 28.7 µM), without a hit: top-dose activity change, negative = inhibition, usual class: inhibitors; hit rate 6.9% among 320,000; AID 504834; further: potency means the concentration at half of the fitted maximal effect; on the % scale 0 is the no-effect control and ±100 the full control effect
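Readout is luminescence from an integrated firefly luciferase in P. falciparum. Red cells, 2% hematocrit and 0.05% parasitemia final, were cultured with compound through two parasite generations (96 hours) at 37 C, 5% CO2.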
CHX counter – counter-screen for Shiga toxin inhibitors: cycloheximide protein synthesis inhibition. max response, %. cell reporter, cycloheximide protein synthesis inhibition counterscreen. hit rate 12% among 300,000. AID 2314; in the data active means max response mostly above about 13%, no sharp cut-off; inactive means mostly below about 14%; further: read at 38.3 µM for the half of the compounds with a filed dose; 0% is about no effect
Shiga inhibitor – blocks Shiga toxin action in Vero cells | Vero cells, Shiga toxin protein synthesis inhibition reporter | inhibition, % at 38.7 µM | hit rate 9.2% among 290,000 | AID 2315; in the data active means inhibition mostly above about 28%, no sharp cut-off; inactive means mostly below about 43%; further: 0% is about no effect
NS1 inh – blocks influenza NS1 protein function; Potency, µM (doses to about 46.1 µM), for inactives: at the top dose activity, positive = more growth; hit rate 0.4% among 270,000; AID 2326; calls by dose curve; further: potency means the concentration at half of the fitted maximal effect; actives are rising curves; nearly all actives have a fitted effect of over 50% in size
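S. cerevisiae expressing influenza A NS1, grown in glucose, washed, then diluted 1:100 into pH 6.0 -URA galactose medium with 23 nl compound. Growth recovery read as OD600; NS1-free strain serves as control.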
Active calls of the source: *; i = inactive; ? = inconclusive; / = not tested or not shown; + = active, no number; [ ] = another dose, or the depositor's remark. Unless noted, the call rests on the fitted dose curve; in most records, active means well fitted curve in the direction sought with a large enough effect; inconclusive means small, poorly fitted or top-dose-only effect, or another doubt; inactive means no such curve, though single readings can be large; an effect the other way counts as inactive or inconclusive.

SMILES | FBPA Giardia inh | Pf growth 48h | Pf growth 96h | CHX counter | Shiga inhibitor | NS1 inh
CC(=O)c1ccc(NC(=O)c2cccs2)cc1 | 0% | / | 208% | 54* | 125* | -54%
CC(C)C(=O)N1CCN(c2ccc(NC(=O)c3ccc([N+](=O)[O-])o3)cc2)CC1 | -11% | 4.7µM* | 22% | 40* | 53 | -2%
Cc1ccccc1Cn1c(=O)n(CCCC(=O)NCc2ccco2)c(=O)c2ccccc21 | 8% | ? | ? | 14* | 14 | -1%
CCc1cccc2c(C(=O)COC(=O)c3ccc(O)cc3)c[nH]c12 | 3% | 39% | -26% | 37* | 53* | 15%
O=C(N/N=C/c1ccc(N2CCCCC2)o1)c1ccccc1 | -28% | ? | ? | 37* | 75* | 15%
Cc1ccc(C(C(=O)NC2CCCC2)N(C(=O)Cc2cccs2)c2ccc3c(c2)OCCO3)cc1 (stereo not given) | 1% | 3.3µM* | ? | 0 | -3 | 0%
O=C(NCc1ccccn1)C(=O)NCC1OCCCN1S(=O)(=O)c1cc(F)ccc1F (stereo not given) | / | 6% | 13% | 7 | -28 | -2%
COc1ccccc1/C=N/NC(=O)c1cccc(OC(F)(F)C(F)F)c1 | 0% | 2% | 6% | 18 | 17 | -8%
N#Cc1cccc(-c2cncnc2NCc2ccccc2)c1 | 6% | / | / | / | / | /
CN(C)S(=O)(=O)c1cccc(COC(=O)c2cc([N+](=O)[O-])ccc2N2CCOCC2)c1 | / | 13µM* | 10µM* | / | / | /
CCC1CCCCN1C(=O)CSc1nnc(-c2ccc(OC)cc2)o1 (stereo not given) | -2% | ? | ? | 1 | -14 | -50%
CCc1ccc(-c2csc(NC(=O)C3CC(=O)N(c4ccc5c(c4)OCCO5)C3)n2)cc1 (stereo not given) | -8% | 36% | ? | 14* | + | ?
COc1cc(CNC(=O)c2cnc(C)cn2)cc(OC)c1 | -2% | 5% | -20% | 4 | / | 0%
CC(C)(Cc1c[nH]c2ccccc12)NCC(O)COc1ccccc1C#N (stereo not given) | 0% | 17µM* | 7.6µM* | -6 | -7 | /
O=C(Nc1c(C(=O)N2CCOCC2)oc2ccccc12)c1cccc([N+](=O)[O-])c1 | / | -4% | 13µM* | -1 | -11 | -2%
CCOC(=O)c1sc(=NC(=O)C2CC2)n(C)c1C | 3% | 1% | ? | 19 | 13 | /
C=CCn1c(SCc2csc(C)n2)nc2sc3c(c2c1=O)CCC(C)C3 (stereo not given) | -6% | 12µM* | ? | -2 | 17 | 16%
O=C(c1cnccn1)N1CCC2(CCCN(Cc3ccncc3)C2)CC1 | 2% | / | / | / | / | /
Cc1nn(Cc2ccccc2)c(Cl)c1/C=C/C(=O)OC(C)C(=O)N1CCCC1 (stereo not given) | 24% | 1.7µM* | 3.7µM* | 5 | 2 | /
Cc1ccccc1C1CC(=O)Oc2ccc(O)cc21 (stereo not given) | -25%[89.2 µM] | / | / | -3 | i | /
CNCCCOc1ccc2c(c1)CCC2 | ? | ? | 11%[5.75 µM] | 21* | 76 | 5%
COc1cccc(NC(=O)CSc2nc3c(c(=O)n2C)SC(C)C3)c1 (stereo not given) | 6% | 12µM* | 9.3µM* | -1 | -10 | -45%
N#CCCC(CCC#N)(CCC#N)c1cc[n+](CCc2ccccn2)cc1 | / | 5% | 57% | / | / | /
Cc1onc(-c2ccccc2Cl)c1C(=O)Nc1cccc(S(=O)(=O)NC2=NCCC2)c1 | / | ? | 7% | / | / | /
O=C(N/N=C/c1ccncc1)c1ccc(NC(=O)c2ccc(Cl)cc2)cc1 | -6% | ? | -8% | -2 | 18 | /
SMILES | FBPA Giardia inh | Pf growth 48h | Pf growth 96h | CHX counter | Shiga inhibitor | NS1 inh
COc1ccc2c(c1)OC(=O)CC2c1ccc2c(c1)OCO2 (stereo not given) | 3%[89.2 µM] | / | / | 8 | i | /
CC(C)(c1ccccc1)c1ccc(OCC(O)CN2CCCC2)cc1 (stereo not given) | ? | 13µM* | -31% | -8 | -12 | 3%
Cc1nn(-c2ccccc2)c2c1C(c1ccc([N+](=O)[O-])cc1)C(C#N)=C(N)O2 (stereo not given) | -22% | 59% | 5% | 3 | -6 | 9%
CCC(C)C(NC(=O)C(Cc1ccc(O)cc1)NC(=O)C(N)C(C)C)C(=O)NC(Cc1cnc[nH]1)C(=O)N1CCCC1C(=O)NC(Cc1ccccc1)C(=O)O (stereo not given) | -15% | / | / | -3 | 29 | /
COC(=O)c1ccc(NC(=O)N2CCCC(C(=O)c3ccccc3OC)C2)cc1 (stereo not given) | -1% | -5% | 23% | -2 | 27 | -1%
CN(C)S(=O)(=O)c1ccc(Cl)c(NC(=O)CSc2nc3c(cc2C#N)C(=O)CCC3)c1 | 0% | 0% | 0% | -1 | -9 | -4%

Source: PubChem BioAssay (National Center for Advancing Translational Sciences (NCATS))
